AMA1-RON2 inh – qHTS for Inhibitors of AMA1-RON; Towards Development of Antimalarial Drug Lead: Primary Screen; Plasmodium falciparum AMA1 (3D7) - RON2 peptide interaction; AlphaScreen AMA1-biotinylated RON2 peptide binding; Potency, µM (top dose mostly 58.2 µM), for the others: at the top dose activity change, negative = inhibition, most hits filed as inhibitors; 360,000 compounds, 0.2% hits;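 note: 0% = vehicle wells and -100% = peptide control; nearly all actives have a fitted effect of over 45% in size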
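AMA1 (3D7) with his tag at 25 nM final met compounds first, then biotinylated RON2 peptide at 25 nM; detection used donor plus acceptor beads, 10 µg/mL apiece, read by AlphaScreen after 30 min at room temperature.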
LmPK inh – qHTS Assay for Inhibitors of Leishmania Mexicana Pyruvate Kinase (LmPK); Potency, µM (doses to about 57.5 µM), for the others: at the top dose activity change, negative = inhibition, hits mostly inhibitors; purified LmPK, Kinase-Glo ATP luminescence, 1 h; Q27686; AID 1721, 2009; 290,000 compounds, 0.37% hits
Target sequence (Q27686 whole entry, looked up): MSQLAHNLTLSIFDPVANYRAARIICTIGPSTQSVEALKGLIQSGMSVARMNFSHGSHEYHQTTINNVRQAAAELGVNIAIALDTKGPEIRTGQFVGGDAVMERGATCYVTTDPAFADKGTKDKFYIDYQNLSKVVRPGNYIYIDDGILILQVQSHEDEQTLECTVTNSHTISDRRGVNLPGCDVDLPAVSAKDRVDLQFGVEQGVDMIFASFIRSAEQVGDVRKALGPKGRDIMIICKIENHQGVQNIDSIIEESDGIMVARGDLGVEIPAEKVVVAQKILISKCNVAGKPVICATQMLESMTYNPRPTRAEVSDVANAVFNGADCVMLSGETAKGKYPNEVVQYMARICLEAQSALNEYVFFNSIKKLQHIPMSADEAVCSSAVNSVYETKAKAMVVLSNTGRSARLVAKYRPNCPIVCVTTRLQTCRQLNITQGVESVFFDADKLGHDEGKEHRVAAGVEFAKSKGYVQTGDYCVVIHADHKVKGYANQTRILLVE
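Screened at intermediate enzyme activity to detect both inhibitors and activators: LmPK at 0.1 nM, with a 0.5 nM enzyme column as activation reference. PEP 0.5 mM, ADP 0.1 mM; ATP detected by luminescence after 1 h.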
RE007 growth inh – qHTS Assay for Inhibitors of the HIV-1 protein Vpr; S. pombe RE007 Vpr strain, BacTiter-Glo ATP luminescence, 24 h; Potency, µM (highest dose often 92.2 µM), without a hit: top-dose activity change, negative = less growth, usual class: inhibitors; 360,000 compounds, 0.21% hits; AID 651644, 2012; active = well fitted falling curve with a large enough effect; inconclusive = small, poorly fitted or top-dose-only effect; inactive = no such curve, though single readings can be large or run the other way; note: nearly all actives have a fitted effect of over 50% in size
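Fission yeast RE007 carrying one integrated HIV-1 vpr copy, seeded at OD 0.01 in PMG+AL medium with 23 nL pinned compound. Grown 24 h at 30 degrees; viability read by BacTiter-Glo luminescence after 5 min.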
Tb PYK inh – qHTS of Trypanosoma Brucei Inhibitors. pyruvate kinase (Trypanosoma brucei), Q57TT1. TbPYK enzyme, Kinase-Glo Plus ATP luminescence, 45 min. Potency, µM (top dose mostly 76.8 µM), inactives show at the highest dose activity, negative = inhibition, usual class: inhibitors. 410,000 compounds, 0.12% hits. AID 624173, 2012; note: nearly all actives have a fitted effect of over 50% in size
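Luminescent Kinase-Glo Plus end-point after 45 min room-temperature reaction of T. brucei pyruvate kinase started with 130 uM ADP (final). Buffer TEA 50 mM pH 7.2 with KCl, MgCl2, BSA, Tween-20; titration-based qHTS with fitted concentration-effect curves.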
* marks the source's active call; other numbers are inactive results; [ ] = remark or other dose. Most compounds without a hit are left out; they make up all but 0.68% or so of the library. Unless noted, calls come from the whole dose curve; as a rule, active = well fitted curve in the direction sought with a large enough effect; inconclusive = small, poorly fitted or top-dose-only effect, or another doubt; inactive = no such curve, though single readings can be large; an effect the other way counts as inactive or inconclusive. Unless noted, % is set by controls: 0 for no effect and ±100 for the full control effect; potency is the fitted concentration of half-maximal effect.

How did S=c1[nH]nc(-c2ccccc2Cl)n1Cc1ccccc1 do in these assays?
AMA1-RON2 inh: 64%; LmPK inh: -5%; RE007 growth inh: 4%; Tb PYK inh: 6.3µM*

Results for COc1cccc(CNC(=O)CCNC(=O)C2CCN(S(=O)(=O)c3ccccc3)CC2)c1 ?
AMA1-RON2 inh: 13%; LmPK inh: -15%; RE007 growth inh: -1%; Tb PYK inh: 6%

Results for COc1ccc(NC(c2ccccc2)c2ccncc2)cc1 (stereo not given) ?
AMA1-RON2 inh: -28%; LmPK inh: 3%; RE007 growth inh: -12%; Tb PYK inh: 2%

How did CCS(=O)(=O)c1ccc2oc(Nc3ccccc3Br)nc2c1 do in these assays?
AMA1-RON2 inh: -23%; LmPK inh: 16µM*; RE007 growth inh: -16%; Tb PYK inh: 1%

What do the screens show for `CCCCn1cc2c(c1-c1ccc(Cl)cc1)c(=O)n(C)c(=O)n2C`?
Tb PYK inh: 6%

What do the screens show for `C=CCSc1nnc(NC(=O)Cc2ccc(OC)c(OC)c2)s1`?
AMA1-RON2 inh: 11%; LmPK inh: 5%; RE007 growth inh: 0%; Tb PYK inh: -12%

What do the screens show for `Cc1scc(C(=O)NNC(=S)NCC2CCCO2)c1-c1ccccc1` (stereo not given)?
AMA1-RON2 inh: 54%[2.32 µM]; LmPK inh: 1%; RE007 growth inh: -15%; Tb PYK inh: -15%

How did O=S1(=O)NCC2(CC2)CN1Cc1ccccc1 do in these assays?
AMA1-RON2 inh: 7%; RE007 growth inh: -11%; Tb PYK inh: -1%

What do the screens show for `O=C1C=CC(=O)N1c1ccc2ccccc2c1`?
AMA1-RON2 inh: 7%; RE007 growth inh: 2.2µM*; Tb PYK inh: inconclusive

What do the screens show for `CCOc1ccccc1-c1nn2c(Cc3ccccc3)nnc2s1`?
AMA1-RON2 inh: 2%; LmPK inh: -2%; RE007 growth inh: -3%; Tb PYK inh: -3%

How did Clc1ccccc1Nc1nnc(-c2ccncc2)s1 do in these assays?
AMA1-RON2 inh: -5%; LmPK inh: 4.5µM*; RE007 growth inh: 32µM*; Tb PYK inh: inconclusive

How did S=C(NN=C(c1ccccc1)c1ccccn1)N(Cc1ccccn1)Cc1ccccn1 do in these assays?
AMA1-RON2 inh: 11µM*; RE007 growth inh: 12%; Tb PYK inh: inconclusive

How did COc1cc(OC)cc(C(=O)O/N=C(\N)c2cccc(C)c2)c1 do in these assays?
AMA1-RON2 inh: 34%; LmPK inh: 1%; RE007 growth inh: -16%; Tb PYK inh: 4%

Results for CC(=NNC(=S)N(Cc1ccccn1)Cc1ccccn1)c1cnccn1 ?
AMA1-RON2 inh: inconclusive; RE007 growth inh: inconclusive; Tb PYK inh: -26%

How did Cc1ccc(/C=C/C(=O)NC2CCCCCCC2)o1 do in these assays?
AMA1-RON2 inh: -23%; LmPK inh: -7%; RE007 growth inh: -91%; Tb PYK inh: 7.9µM*

What do the screens show for `c1ccc(-c2nc3ccccc3o2)nc1`?
AMA1-RON2 inh: 15%; LmPK inh: -23%; RE007 growth inh: 0%; Tb PYK inh: 2%

How did O=C1[C@H]2[C@@H](c3ccccc3)N[C@]3(CCCN(Cc4ccco4)C3=O)[C@H]2C(=O)N1Cc1ccccc1 do in these assays?
AMA1-RON2 inh: 16%; RE007 growth inh: -4%; Tb PYK inh: -14%

Results for Oc1ccc(/C=N/Nc2nccnc2Cl)c(O)c1 ?
AMA1-RON2 inh: -1%; LmPK inh: 13µM*; RE007 growth inh: -17%; Tb PYK inh: inconclusive

What do the screens show for `CCc1ccccc1N(CC(=O)NCCc1ccccc1)C(=O)CCC(=O)Nc1ccccn1`?
AMA1-RON2 inh: -7%; LmPK inh: 2%; RE007 growth inh: 0%; Tb PYK inh: -1%

What do the screens show for `CC1CCCCC1n1c(-c2cccnc2)n[nH]c1=S` (stereo not given)?
AMA1-RON2 inh: 107%; LmPK inh: 20µM*; RE007 growth inh: 9%; Tb PYK inh: 11µM*

How did CCCCCCCCNS(=O)(=O)CCNCc1ccc(OC)cc1 do in these assays?
AMA1-RON2 inh: 14%; RE007 growth inh: -3%; Tb PYK inh: -9%

How did Cc1cc(C)nc(/N=C(/NC(=O)Nc2cccc(Cl)c2)Nc2ccccc2)n1 do in these assays?
AMA1-RON2 inh: 8%; LmPK inh: -3%; RE007 growth inh: -1%; Tb PYK inh: -5%

How did C=CCN(C)CC/C=C1\c2ccccc2CSc2ccccc21 do in these assays?
AMA1-RON2 inh: 14µM*; LmPK inh: 4%; RE007 growth inh: 4%; Tb PYK inh: -4%

What do the screens show for `CCn1c(=O)c2c(n3c(=S)[nH]nc13)-c1ccccc1CC21CCCCC1`?
AMA1-RON2 inh: 18%; LmPK inh: 14µM*; RE007 growth inh: 0%; Tb PYK inh: inconclusive

Results for Cc1ccc(Cn2nnc(C(=O)Nc3ccc(F)c(F)c3)c2N)cc1 ?
Tb PYK inh: 1%

How did CN(C)c1ccc(C=C2C(=O)NC(=S)NC2=O)cc1 do in these assays?
AMA1-RON2 inh: -9%; RE007 growth inh: 33%; Tb PYK inh: 32µM*

How did Cc1ccc(N)c(C(=O)c2ccc(Br)cc2)c1 do in these assays?
AMA1-RON2 inh: 16µM*; LmPK inh: 7%; RE007 growth inh: -9%; Tb PYK inh: 0%

Results for CC1(C)CC(=O)C=C(C(=O)N2CCCC(C(=O)c3cc(F)ccc3F)C2)O1 (stereo not given) ?
AMA1-RON2 inh: 7%; RE007 growth inh: -3%; Tb PYK inh: -9%

Results for Cc1cc(C)c2c(=O)n(CC(=O)Nc3cccc(Cl)c3C)sc2n1 ?
AMA1-RON2 inh: 2%; LmPK inh: inconclusive; RE007 growth inh: inconclusive; Tb PYK inh: inconclusive

What do the screens show for `Cc1ccc(S(=O)(=O)NNC(=O)C(=O)NNc2ccccn2)cc1`?
AMA1-RON2 inh: 32µM*; LmPK inh: -1%; RE007 growth inh: 11%; Tb PYK inh: 2%

How did C[C@]12CC[C@@H]3c4ccc(O)c(O)c4CC[C@H]3[C@@H]1CC[C@@H]2O do in these assays?
AMA1-RON2 inh: inconclusive; LmPK inh: 1µM*; RE007 growth inh: 5%[18.4 µM]; Tb PYK inh: 10µM*

Results for C(=N\Nc1nc2ccccc2s1)/c1ccccn1 ?
AMA1-RON2 inh: 12%; LmPK inh: inconclusive; RE007 growth inh: 14µM*; Tb PYK inh: -16%

Results for NCCCP(=O)(O)CCc1ccccc1 ?
AMA1-RON2 inh: -1%; LmPK inh: 2%; RE007 growth inh: 12%; Tb PYK inh: 0%

How did CCOC(=O)C1=C(C)N(c2ccc(OC)cc2)C(=O)/C1=C\c1cccs1 do in these assays?
AMA1-RON2 inh: 21%; LmPK inh: 0%; RE007 growth inh: 9%; Tb PYK inh: 4%

Assay outcomes as filed in PubChem BioAssay.
